{"source": "PubChem BioAssay AID504332", "about": "(National Center for Advancing Translational Sciences (NCATS), 2011)", "note": "The whole screen tested about 350,000 compounds, of which about 31,000 (8.9%) were called active. A call without a number means that no potency is given here. Inconclusive results (about 15%) are left out. The sample as a whole holds a higher share of actives than the screen did. Unmarked numbers belong to inactive results. Calls follow the shape of the dose curve; as a rule, active = well fitted inhibition curve with a large enough effect; inconclusive = small, poorly fitted or top-dose-only effect; inactive = no such curve, though single readings can be large or run the other way. Potency is read from the fitted curve at half-maximal effect.", "data": [{"target": "Histone-lysine N-methyltransferase EHMT2 (Homo sapiens) (UniProt Q96KQ7)", "sequence (Q96KQ7 913-1193 limits assumed)": "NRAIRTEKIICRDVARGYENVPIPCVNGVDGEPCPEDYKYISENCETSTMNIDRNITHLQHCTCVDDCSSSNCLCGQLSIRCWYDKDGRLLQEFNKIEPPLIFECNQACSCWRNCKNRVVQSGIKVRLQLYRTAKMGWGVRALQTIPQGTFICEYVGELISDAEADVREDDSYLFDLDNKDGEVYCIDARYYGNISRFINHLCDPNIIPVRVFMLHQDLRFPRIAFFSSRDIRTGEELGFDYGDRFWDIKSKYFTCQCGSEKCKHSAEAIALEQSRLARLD", "assay": "qHTS Assay for Inhibitors of Histone Lysine Methyltransferase G9a; also: nearly all actives have a fitted effect of over 75% in size", "settings": "G9a H3K9 monomethylation, AlphaScreen, 2 h; series mostly up to 59 µM", "how_it_was_run": "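AlphaScreen detection with an anti-monomethyl H3K9 antibody quantified product after a 2 h room-temperature reaction containing 500 nM biotinylated H3K9 peptide, 20 µM SAM and 20 nM enzyme, which had been preincubated 15 min with compound.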", "values": [{"smiles": "CC(C)CC(=O)Nc1cc(C(F)(F)F)ccc1N1CCOCC1", "Potency": "inactive"}, {"smiles": "CCOC(=O)C1CCN(C(=O)COc2cccc3ccccc23)CC1", "activity, negative = inhibition": "9.04% [at 12.7 µM]"}, {"smiles": "Cc1cc(NC(=O)CSc2nc3cc(Cl)ccc3c(=O)n2Cc2ccco2)no1", "Potency": "inactive"}, {"smiles": "Oc1c(C(c2ccccn2)N2CCOCC2)ccc2cccnc12", "note": "(stereo not drawn)", "Potency": "8.91 µM (active)"}, {"smiles": "CCOC(=O)c1ccc(N2C(=O)c3n[nH]c(-c4ccco4)c3C2c2ccc(O)cc2)cc1", "note": "(stereo not drawn)", "Potency": "17.8 µM (active)"}, {"smiles": "N#Cc1c(-c2ccccc2)c(-c2ccccc2)n[nH]c1=O", "Potency": "inactive"}, {"smiles": "COC(=O)c1c(NC(=O)c2cc(=O)c3c(C)cc(C)cc3o2)sc2c1CCCC2", "Potency": "inactive"}, {"smiles": "CCN(CC)CCCNC(=O)c1ccc2c(=O)n(Cc3ccc4c(c3)OCO4)c(=S)[nH]c2c1", "Potency": "31.6 µM (active)"}, {"smiles": "CCc1ccc(NC(=O)Cn2c(=O)n(CCC(=O)NCc3ccc4c(c3)OCO4)c(=O)c3ccccc32)cc1", "Potency": "inactive"}, {"smiles": "COc1ccccc1CNC(=O)C(=O)NCC(c1cccs1)S(=O)(=O)c1cccs1", "note": "(stereo not drawn)", "Potency": "inactive"}, {"smiles": "Cc1cc(/C=N/Nc2ccc([N+](=O)[O-])cn2)c(C)n1-c1cccc(C(=O)O)c1", "Potency": "15.8 µM (active)"}, {"smiles": "Cc1cc(C)c2c(-c3ccc(F)cc3)c(C#N)c(=O)n(C)c2n1", "Potency": "inactive"}, {"smiles": "COc1c(Cl)cc(Cl)cc1C(=O)Nc1cccc2cccnc12", "Potency": "inactive"}, {"smiles": "Cc1nn(CC(=O)N2CCN(c3cccc(C(F)(F)F)c3)CC2)c(=O)c2cc3sccc3n12", "Potency": "inactive"}, {"smiles": "Cc1ccccc1NC(=S)N(CCCN1CCOCC1)Cc1cccs1", "Potency": "inactive"}, {"smiles": "O=C(COC(=O)c1ccc2ncsc2c1)Nc1ccc(Cl)cc1", "activity, negative = inhibition": "-43.9% [at 12.7 µM]"}, {"smiles": "Cc1ccc(CNC(=O)c2c(-c3ccccc3)noc2C)cc1", "Potency": "inactive"}, {"smiles": "CCOC(=O)CSc1nc2sc3c(c2c(=O)[nH]1)CC(C)(C)OC3", "Potency": "inactive"}, {"smiles": "CCn1c(CNS(=O)(=O)c2ccc(Cl)cc2)n[nH]c1=S", "Potency": "28.2 µM (active)"}, {"smiles": "COc1cc(/C=C2/C(=O)ON=C2C)ccc1OCc1cccc(F)c1", "Potency": "50.1 µM (active)"}, {"smiles": "O=C(CN1CCN(c2ccccn2)CC1)Nc1ccc(Br)cc1", "Potency": "inactive"}, {"smiles": "Cc1cccc(NC(=S)NCCN(C2CCCCC2)C2CCCC2)c1", "Potency": "inactive"}, {"smiles": "O=C1CC(c2nnc(Cc3ccc(Cl)cc3)o2)CN1c1ccccc1", "note": "(stereo not drawn)", "Potency": "inactive"}, {"smiles": "COc1ccccc1CNC(=O)Cn1nc(C)c2nn(-c3ccc(Cl)cc3)c(C)c2c1=O", "Potency": "inactive"}, {"smiles": "Cc1ccccc1CNC(=O)C(=O)NCC(c1cccs1)S(=O)(=O)c1cccs1", "note": "(stereo not drawn)", "Potency": "inactive"}, {"smiles": "O=C(COC(=O)c1ccccc1Br)Nc1nnc(-c2ccccc2)o1", "activity, negative = inhibition": "-5.03% [at 102 µM]"}, {"smiles": "CCOc1ccccc1CNC(=O)C1CCCN(S(=O)(=O)c2ccc3c(ccn3C)c2)C1", "note": "(stereo not drawn)", "Potency": "inactive"}, {"smiles": "C=CCn1c(SCC(=O)NC(=O)Cc2ccccc2)nc2ccccc2c1=O", "activity, negative = inhibition": "24.2% [at 12.7 µM]"}, {"smiles": "Cc1ccc(-c2cc(C(=O)N3CCc4ccccc4C3)no2)cc1", "Potency": "inactive"}, {"smiles": "CN(C(=O)COC(=O)c1nc(Cl)ccc1Cl)C1CCS(=O)(=O)C1", "note": "(stereo not drawn)", "activity, negative = inhibition": "11.5% [at 102 µM]"}, {"smiles": "CCCn1c2ccccc2c2cnn(CC(=O)NCCCOC(C)C)c(=O)c21", "Potency": "inactive"}, {"smiles": "CCOC(=O)c1ccc(N2C(=O)c3[nH]nc(-c4ccccc4)c3C2c2ccc(C(C)C)cc2)cc1", "note": "(stereo not drawn)", "Potency": "inactive"}, {"smiles": "O=C(NCC(c1ccc2c(c1)OCO2)N1CCN(c2ccccc2)CC1)C(=O)Nc1ccccc1F", "note": "(stereo not drawn)", "Potency": "inactive"}, {"smiles": "O=C1C(=O)N(CCCN2CCOCC2)C(c2ccc([N+](=O)[O-])cc2)/C1=C(\\O)c1ccc2c(c1)OCCO2", "note": "(stereo not drawn)", "activity, negative = inhibition": "-12.3% [at 0.0925 µM]"}, {"smiles": "Cc1cccc(COc2ccccc2/C=N/Nc2ccc([N+](=O)[O-])cc2)c1", "Potency": "2.51 µM (active)"}, {"smiles": "Cc1ccccc1CN1CCC(CNC(=O)c2c(C)oc3ncnc(N4CCCCC4)c23)CC1", "Potency": "inactive"}, {"smiles": "O=C(Cc1ccc([N+](=O)[O-])cc1)Nc1ccc(C(=O)N2CCOCC2)cc1", "Potency": "inactive"}, {"smiles": "CCCCCN(C(=O)CCC(=O)OCCOc1ccc(OC)cc1)c1c(N)n(CCCC)c(=O)[nH]c1=O", "Potency": "inactive"}, {"smiles": "Cc1ccc(CC(=O)N(C)CC(=O)N(CC(C)C)c2c(N)n(CC(C)C)c(=O)[nH]c2=O)cc1C", "activity, negative = inhibition": "10.8% [at 2.33 µM]"}, {"smiles": "O=C1Nc2ccc([N+](=O)[O-])cc2C1=Nc1cccc(CO)c1", "Potency": "inactive"}, {"smiles": "CCN(C(=O)COC(=O)CCOc1cccc(C)c1)c1c(N)n(Cc2ccccc2)c(=O)[nH]c1=O", "Potency": "inactive"}, {"smiles": "CCC(=O)N1c2ccccc2CC1C(=O)N1CCN(c2ccccc2F)CC1", "note": "(stereo not drawn)", "activity, negative = inhibition": "0.329% [at 12.7 µM]"}, {"smiles": "Cc1ccc(C2SCC(=O)N2c2ccccc2)cc1", "note": "(stereo not drawn)", "Potency": "inactive"}, {"smiles": "COc1cc(/C=N\\Nc2nc(-c3cccs3)c(NC(C)=O)s2)ccc1O", "Potency": "11.2 µM (active)"}, {"smiles": "CCC(=O)Nc1nc(C)c(C(=O)Nc2cccc(Cl)c2)s1", "Potency": "inactive"}, {"smiles": "O=C(CSc1ccc(-c2ccc(-n3cccn3)cc2)nn1)Nc1ccc([N+](=O)[O-])cc1", "Potency": "15.8 µM (active)"}, {"smiles": "Cc1ccc(NC(=O)C2CCN(S(=O)(=O)c3cc(-c4noc(C)n4)ccc3C)CC2)c(C)c1", "Potency": "inactive"}, {"smiles": "Cc1ccc(CNS(=O)(=O)c2ccc(C(=O)N(C)C)s2)cc1", "Potency": "inactive"}, {"smiles": "O=C(CN1C(=O)COc2ccc(S(=O)(=O)N3CCOCC3)cc21)N1CCN(c2cccc(Cl)c2)CC1", "Potency": "inactive"}, {"smiles": "COc1ccc(S(=O)(=O)NCCc2c[nH]c3ccccc23)cc1OC", "Potency": "inactive"}, {"smiles": "Cc1ccc2nc(-c3ccncc3)cc(C(=O)Nc3ccc4c(c3)OCCO4)c2c1", "Potency": "inactive"}, {"smiles": "CCN(CC)c1ccc([N+](=O)[O-])cc1C(=O)O", "Potency": "50.1 µM (active)"}, {"smiles": "CCC(C)(C)c1ccc(OCC(=O)N(C)C)c(C(C)(C)CC)c1", "Potency": "inactive"}, {"smiles": "C/C(=N\\NC(=O)CC(C)C)c1c(C(F)(F)F)[nH]n(-c2nc3ccccc3s2)c1=O", "Potency": "inactive"}, {"smiles": "CCCNC(=O)c1ccc2c(c1)ncn2-c1ccc(C)cc1C", "Potency": "inactive"}, {"smiles": "O=C(C(=O)N1CCc2ccccc2C1)N1CCc2ccccc2C1", "Potency": "inactive"}, {"smiles": "Cc1cccc(OCCCC(=O)Nc2sc3c(c2C(N)=O)CCC(C)C3)c1", "note": "(stereo not drawn)", "Potency": "inactive"}, {"smiles": "COCCNC(=S)N/N=C/c1c(C)[nH]c2ccccc12", "Potency": "inactive"}]}]}
